Screening data deposited in PubChem BioAssay by National Center for Advancing Translational Sciences (NCATS).
In the library only some 5.8% were active in any assay of this set; here they are far more common.
KB-V1 cytotox: kills drug-selected multidrug resistant KB-V1 cells; KB-V1 MDR cells viability, CellTiter-Glo, 72 h; Potency, µM (titrated, usually from 46.1 µM), usual class: cytotoxic; actives 3.4% (n = 400,000); AID 1347076; also: % is scaled to controls: 0 for no effect and ±100 for the full control effect; nearly all actives have a fitted effect of over 60% in size
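In this primary screen, KB-V1 cells overexpressing P-gp are incubated with library compounds (lowest to highest concentration) for 72 h at 37 degrees C before a luminescent ATP viability read.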
MCF10A rereplic: DNA re-replication induction in MCF 10a cells; MCF 10A DNA re-replication, Hoechst nuclear intensity, 48 h; Potency, µM (doses to about 46.1 µM), for inactives: top-dose activity, positive = re-replication, hits mostly activators; actives 2.9% (n = 350,000); also: % of control where 0% means no effect; nearly all actives have a fitted effect of over 50% in size
SW480 rereplic: DNA re-replication induction in SW480 cells; SW480 DNA re-replication, Hoechst DNA content imaging, 48 h; Potency, µM (series often up to 46.1 µM), for the others: at the top dose re-replication activation, hits mostly activators; actives 1.8% (n = 340,000); AID 624297; also: % of control where 0% means no effect; nearly all actives have a fitted effect of over 55% in size
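SW480 cells exposed to compounds for 48 hr at 37 C, 5% CO2, then Hoechst-stained 40 min. Nuclear DNA content imaged by fluorescence scanning (405 nm excitation, 500-530 nm emission); re-replication scored as increased high-intensity nuclei.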
KB-3-1 tox: KB-3-1 parental cell cytotoxicity; KB-3-1 viability, CellTiter-Glo ATP luminescence, 72 h; Potency, µM (series often up to 46.1 µM), hits mostly cytotoxic; actives 1.4% (n = 400,000); AID 1347075; also: % is scaled to controls: 0 for no effect and ±100 for the full control effect; nearly all actives have a fitted effect of over 60% in size
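KB-3-1 parental drug-naive adenocarcinoma cells in DMEM/10% FBS, incubated 72 h at 37 C with pin-transferred compounds across a concentration series. Viability by CellTiter-Glo luminescence; concentration-response curves fitted after normalization.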
PINK1 modulator: changes PINK1 expression | PINK1 immunofluorescence, high-content cytometry, 24 h | actives 0.2% (n = 410,000) | Potency, µM (titrated, usually from 76.6 µM), inactives show top-dose activation (PINK1 increase), most hits filed as activators; active = well fitted activation curve with a large enough effect; inconclusive = small, poorly fitted or top-dose-only effect; cell line not stated here; also: % of control where 0% means no effect; nearly all actives have a fitted effect of over 65% in size
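Readout is PINK1 immunofluorescence, quantified alongside mitochondrial, cell and nuclear markers by laser-scanning microplate cytometry. Cells from a stable line were exposed to compound titrations (5 concentrations) for 24 hours, with CCCP controls.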
12-LOX inh: blocks human arachidonate 12S-lipoxygenase; P18054; purified 12hLO, xylenol orange hydroperoxide absorbance; Potency, µM (titrated, usually from 108 µM), inactives show at the highest dose activity change, negative = inhibition, actives largely listed as inhibitors; actives 1.1% (n = 580,000); AID 1671190; also: % is scaled to controls: 0 for no effect and ±100 for the full control effect
Target sequence (P18054 whole entry, looked up): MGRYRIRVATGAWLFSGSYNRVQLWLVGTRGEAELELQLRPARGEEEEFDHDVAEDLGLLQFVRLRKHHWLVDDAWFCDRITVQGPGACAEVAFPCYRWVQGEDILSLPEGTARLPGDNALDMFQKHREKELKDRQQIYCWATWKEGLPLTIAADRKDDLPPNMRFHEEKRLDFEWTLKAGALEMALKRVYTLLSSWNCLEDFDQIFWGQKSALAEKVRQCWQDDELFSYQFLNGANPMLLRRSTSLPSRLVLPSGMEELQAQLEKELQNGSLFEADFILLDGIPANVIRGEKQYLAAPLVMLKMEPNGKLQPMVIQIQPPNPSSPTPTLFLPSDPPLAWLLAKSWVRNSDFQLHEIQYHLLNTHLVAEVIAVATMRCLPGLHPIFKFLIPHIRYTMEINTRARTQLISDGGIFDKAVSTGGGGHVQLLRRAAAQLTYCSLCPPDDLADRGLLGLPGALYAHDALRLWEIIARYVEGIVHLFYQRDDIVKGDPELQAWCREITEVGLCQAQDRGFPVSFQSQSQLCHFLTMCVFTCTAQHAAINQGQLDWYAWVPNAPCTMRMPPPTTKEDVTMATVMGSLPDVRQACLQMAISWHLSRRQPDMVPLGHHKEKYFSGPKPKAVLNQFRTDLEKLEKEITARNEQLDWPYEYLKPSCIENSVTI
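Hydroperoxide product was detected by ferrous iron/xylenol orange as the 573 to 405 nm absorbance ratio. Arachidonic acid at 40 uM (final) was turned over for 30 min at room temperature by 150 nM human 12hLO, pH 7.0 Hepes buffer, after 15 min compound preincubation.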
Numbers without * were called inactive; i = inactive; ? = inconclusive; nt = not tested or not shown; ! = not confirmed by another sample; [ ] = another dose, or the depositor's remark. Unless noted, calls follow the shape of the dose curve; as a rule, active = well fitted curve in the direction sought with a large enough effect; inconclusive = small, poorly fitted or top-dose-only effect, or another doubt; inactive = no such curve, though single readings can be large; an effect the other way counts as inactive or inconclusive. Potency is read from the fitted curve at half-maximal effect.

SMILES	KB-V1 cytotox	MCF10A rereplic	SW480 rereplic	KB-3-1 tox	PINK1 modulator	12-LOX inh
O=C(Nc1ccc(N2CCCC2)c(Cl)c1)c1ccc2c(c1)OCCO2	i	11.2%	0.9%	?	?	-8.0%
O=C(Nc1ccc2c(c1)OCO2)c1ccc(NC2CC2)c([N+](=O)[O-])c1	14.6µM*	?	?	?	1.4%	3.6%
CC(C)CC(c1nnnn1C(C)(C)C)N1CCN(Cc2ccccc2)CC1 (stereo unspecified)	i	1.2%	-130.4%	i	-2.0%	10µM*
N#C/C(=C/c1cn(-c2ccccc2)nc1-c1cccc(S(=O)(=O)N2CCCC2)c1)C(=O)NCc1ccco1	i	?	-3.0%	i	12.2%	?
CCC1CCCCN1S(=O)(=O)c1ccc2c(c1)c(=O)n(CC(=O)N1CCCC1)c(=O)n2C (stereo unspecified)	nt	nt	nt	nt	nt	2.8%
CCC(C)N(C(=O)CSc1nc(-c2cccs2)nc2ccccc12)C1CCS(=O)(=O)C1 (stereo unspecified)	1.46µM*	?	?	i	-1.7%	-10.3%
O=C(CSc1nc2ccccc2o1)Nc1ccc(F)cc1	nt	nt	nt	nt	nt	-18.5%
CCC1(C)Cc2c(sc3nnn(Cc4ccccc4Cl)c(=O)c23)CO1 (stereo unspecified)	20.6µM*	16.4µM*	17.1%	i	5.5%[38.3 µM]	0.0%
COc1ccc(S(=O)(=O)NC2CCCCC2)c2cccnc12	nt	nt	nt	nt	nt	28.2%
Cc1ccc(NC(=O)C2CCN(C(=O)[C@@H]3Cc4ccccc4CN3)CC2)cc1	i	0.6%	3.1%	i	1.1%	-8.1%
O=C(Nc1ccc2oc(-c3cccnc3)nc2c1)c1cc([N+](=O)[O-])ccc1Cl	nt	nt	nt	nt	nt	-34.7%
Cc1ccc(NC(=O)CSc2ccc(N3CCC(C(=O)N4CCCCC4)CC3)nn2)cc1C	nt	nt	nt	nt	nt	-14.4%
Cc1cccc(S(=O)(=O)Nc2nc3ccccc3nc2NCc2ccccc2Cl)c1	nt	nt	nt	nt	nt	-28.7%
Cc1c(C(=O)Nc2ccccc2-c2ccccc2)cccc1[N+](=O)[O-]	14.6µM*	17.9%	-12.3%	i	5.8%[38.3 µM]	18.4%
COc1ccc(OC)c(-c2nc3c(C)n[nH]c(=O)c3[nH]2)c1	18.4µM*	23.7%	8.0%	i	0.2%	-6.3%
Cc1cc(F)ccc1S(=O)(=O)Nc1ccccc1C(=O)Nc1ncn[nH]1	?	22.0%	-0.9%	i	1.8%	9.5%
COc1ccc(C(=O)Nc2ccc3oc(C)nc3c2)c(OC)c1	nt	nt	nt	nt	nt	-14.3%
CC(C)CCN1CCC(N2CCN(S(=O)(=O)c3ccc(CC(C)C)cc3)CC2)C1=O (stereo unspecified)	nt	nt	nt	nt	nt	30.6%
COc1ccc(C(=O)c2ccc(Cl)cc2)c2ccccc12	?	9.2µM*	?	?	9.1%	11.6%
O=C(c1ccco1)N1N=C(c2ccco2)CC1c1ccc(Cl)cc1Cl (stereo unspecified)	i	23.1µM*	?	?	7.2%	-28.2%
CCCCCCn1c(SCC)nc2c1c(=O)[nH]c(=O)n2C	nt	nt	nt	nt	nt	-47.0%
C#CCn1c(S(=O)(=O)Cc2ccc(F)cc2)nc(-c2ccccc2)c1-c1ccccc1	5.17µM*	?	?	16.4µM*	-5.3%[38.3 µM]	-4.2%
CCOC(=O)c1c(-c2ccc(OC)cc2)csc1/N=C/N(C)C	23.1µM*	8.6%	-3.7%	?	-2.3%	16.1%
Cc1ccc(/C=C2/NC(=O)N(Cc3ccccc3)C2=O)s1	i	-3.3%	3.6%	i	14.1µM*	-1.8%
CCOC(=O)CSc1nc(-c2ccncc2)ccc1C#N	i	11.6µM*	3.8%	i	0.7%	0.0%
SMILES	KB-V1 cytotox	MCF10A rereplic	SW480 rereplic	KB-3-1 tox	PINK1 modulator	12-LOX inh
COc1ccc(Cc2c(-c3ccc(Cl)cc3)nc3c(C)cc(Br)cn23)c(C)c1	?	nt	nt	?	3.9%	?
Cc1ccc(SCCNC(=S)Nc2cccc(Cl)c2C)cc1	nt	nt	nt	nt	nt	31.6µM*
Cc1nc2sc(C#N)c(N)c2c(C)c1Cl	nt	nt	nt	nt	nt	11.8%
O=C1CN(c2nc(-c3ccsc3)nc3ccccc23)CCN1	nt	nt	nt	nt	nt	-7.3%
O=S(=O)(c1ccc(F)c(F)c1)N1CCN(Cc2ncc(-c3ccc(F)cc3)o2)CC1	nt	nt	nt	nt	nt	-10.3%
Cc1ccc(/C=C/C(=O)N2CCN(c3ccc(F)cc3)CC2)o1	18.4µM*	?	-0.8%	?	2.4%	-1.2%
CC(=O)NC1(C)CCN(Cc2ccccc2-c2ccccc2Oc2ccccc2)C1 (stereo unspecified)	nt	nt	nt	nt	nt	35.5µM*
CC(C)n1cc(-c2cc(C(=O)N3CCC(C)(C)C3)c3ccc(F)cc3n2)cn1	nt	nt	nt	nt	nt	2.2%
Cn1ccc2c(N(Cc3ccccc3)Cc3ccccc3)cc3c(c21)C1CCC3O1 (stereo unspecified)	i	nt	nt	i	4.3%	11.2µM*
CCN(CC)S(=O)(=O)c1c(OC)cc(C)c(Cl)c1C	i	18.6%	1.16µM*	i	-2.5%	1.0%
Cc1ccc(F)cc1NC(=O)C1CCCCC1	nt	nt	nt	nt	nt	-28.3%
CCOc1ccc(C(c2c(NC(=O)c3ccccc3)sc(C)c2C)N2CCN(CCO)CC2)cc1 (stereo unspecified)	?	?	3.66µM*	?	4.5%	?
CCCCOc1ccc(-c2nnn(CC(=O)NCc3ccco3)n2)cc1	4.11µM*	2.8%	1.2%	?	11.0%[38.3 µM]	1.0%
CCCOc1ccc(/C=N/Nc2cc(N3CCOCC3)ncn2)c(O)c1	i	15.0%	?	11.6µM*	0.7%	0.0%
O=c1c(Cl)c(Cl)cnn1Cc1ccccc1Cl	i	5.8µM*	?	?	-0.5%	-20.2%
CCCN(CCC)C1=CC(=[N+]2CCCC2)CC(C)(C)C1	i	-0.8%	-3.8%	2.59µM*	?	?
COc1cccc(CN2C(=O)c3cccc(N)c3C2=O)c1	i	18.4µM*	?	i	0.6%	0.0%
Cc1cc(NC(=O)c2ccc(CN3CC[C@H](O)C3)cc2)ccc1F	nt	nt	nt	nt	nt	16.5%
O=C(Nc1cc(=O)[nH]c(=O)[nH]1)c1cc(Cl)ccc1Cl	?	?	20.6µM*	4.11µM*	3.3%	0.0%
c1ccc2[nH]c(-c3nn4c(C5CCCCC5)nnc4s3)cc2c1	nt	nt	nt	nt	nt	-17.7%
CCNC(=O)C(=O)Nc1ccc2c(c1)N(S(=O)(=O)c1cccs1)CCC2	?	29.2%	?	i	13.0%	6.8%
O=C(CC1S/C(=N/N=C/c2cccs2)NC1=O)Nc1ccc(Cl)cc1 (stereo unspecified)	i	-2.7%	0.9%	i	12.8%	-17.8%
Cc1cc(C(=O)N2CCCCC2)c2c(C3CCCN3)noc2n1 (stereo unspecified)	nt	nt	nt	nt	nt	0.4%[6.33 µM]
